Structures are written as SMILES. Where “and” joins values, the source holds several entries; their conditions need not be identical. Equal entries are not always repeated. Inconclusive results are not listed. Entries that show only a call come without a potency. Calls of active or inactive are those of the source. Unless noted, the call rests on the fitted dose curve; in most records, active means well fitted cell-killing curve with a large enough effect in the repeat runs; inconclusive means weak or mixed curves, or effect the other way; inactive means no such curve, though single readings can be large or run the other way.

Chain of Peroxisome proliferator-activated receptor gamma (Homo sapiens) (P37231 whole entry, looked up): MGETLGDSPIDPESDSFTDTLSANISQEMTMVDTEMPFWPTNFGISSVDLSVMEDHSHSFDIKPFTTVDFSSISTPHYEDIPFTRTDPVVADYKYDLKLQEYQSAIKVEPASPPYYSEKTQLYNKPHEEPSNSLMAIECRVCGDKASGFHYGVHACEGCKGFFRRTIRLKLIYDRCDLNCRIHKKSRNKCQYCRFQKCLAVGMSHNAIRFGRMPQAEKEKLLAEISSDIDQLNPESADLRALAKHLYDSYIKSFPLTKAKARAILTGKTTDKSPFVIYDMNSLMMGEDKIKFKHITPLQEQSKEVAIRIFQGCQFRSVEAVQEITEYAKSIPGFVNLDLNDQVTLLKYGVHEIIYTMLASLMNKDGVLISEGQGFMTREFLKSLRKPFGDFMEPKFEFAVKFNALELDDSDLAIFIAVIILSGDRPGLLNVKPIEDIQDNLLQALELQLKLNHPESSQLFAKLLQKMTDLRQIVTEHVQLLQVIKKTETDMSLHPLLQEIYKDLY

The target in the first assay is Peroxisome proliferator-activated receptor gamma (Homo sapiens) (UniProt P37231). The experiment in a line: qHTS assay to identify small molecule agonists of the peroxisome proliferator-activated receptor gamma (PPARg) signaling pathway (AID 743094; active means well fitted activation curve with a large enough effect in the signal ratio in the repeat runs, not every such curve was filed as active; the % refers to the signal ratio; further: potency means the concentration at half of the fitted maximal effect). To be noted: HEK293H PPARg-UAS-bla, beta-lactamase FRET ratio, 17 h; series mostly up to 57 µM. Summed up:
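Quantitative HTS agonist mode: stable HEK293H line with UAS-beta-lactamase reporter under PPARg control, 17 h compound exposure at 37C, fluorescence after 1 h FRET substrate loading at room temperature.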
A general note: qHTS replaces the single test concentration by a dilution series.
Regarding `CC(C)C(Br)C(=O)NC(N)=O` (stereo not drawn), the Potency entry was “inactive”. The same measure, in the same setting: to `CCCCC(CC)COC(=O)OOC(C)(C)C` (stereo not drawn) belongs “inactive”; to `CCOC(=O)Cc1ccccc1`, “inactive”; to `c1csc(-c2ccc(-c3cccs3)s2)c1`, 21.9 µM (active). Same read-out and setting: the value for `N#CSCc1ccccc1` was “inactive”; that for `C[C@H]1[C@H](c2ccc(Cl)cc2)SC(=O)N1C(=O)NC1CCCCC1` was “inactive”; that for `COc1c2c(cc3c1OCO3)CCN(C)C2` was “inactive”.

Take `CNC(=O)/C=C(\C)OP(=O)(OC)OC`: the Potency entry was “inactive”. On the same count and under the same terms, to `CSC(C)(C)/C=N/O` belongs “inactive”. Same read-out and setting: to `CCCCC(CC)COC(=O)c1ccccc1C(=O)OCC(CC)CCCC` (stereo not drawn) belongs “inactive”.

The next assay shares this target. Kind of assay: qHTS assay to identify small molecule antagonists of the peroxisome proliferator-activated receptor gamma (PPARg) signaling pathway (AID 743191; calls by dose curve; further: nearly all actives have a fitted effect of over 30% in size; further: potency means the concentration at half of the fitted maximal effect). To be noted: HEK293H PPARg-UAS-bla, beta-lactamase ratio, antagonist, 17 h; series mostly up to 62.6 µM. Summed up: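 GeneBLAzer PPARg UAS-bla HEK293H cells carrying a UAS-driven beta-lactamase reporter were plated at 3000 cells/well, preincubated 5 h at 37C, then given compound for 17 h at 37C; LiveBLAzer B/G FRET substrate was read after 1 h at room temperature.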
In the case of `COC(=O)c1cc(Oc2ccc(Cl)cc2Cl)ccc1[N+](=O)[O-]`, the Potency was 43.6 µM (active).

`CC(C)Br`: the Potency entry was “inactive”. With `O=S(=O)(O)F`, the Potency entry was “inactive”.

Consider `CC(C)=CC1C(C(=O)OC(C#N)c2cccc(Oc3ccccc3)c2)C1(C)C` (stereo not drawn), for which the Potency entry was “inactive”. On the same count and under the same terms, the value for `CC1(C)C(C=C(Cl)Cl)C1C(=O)OC(C#N)c1ccc(F)c(Oc2ccccc2)c1` (stereo not drawn) was “inactive”; that for `Cc1ccn2nc(S(=O)(=O)Nc3c(F)cccc3F)nc2n1` was “inactive”. The same measure, in the same setting: to `Cc1cnc2c(C(=O)O)c(Cl)ccc2c1` belongs “inactive”; to `Cc1c([N+](=O)[O-])c(C)c([N+](=O)[O-])c(C(C)(C)C)c1[N+](=O)[O-]`, “inactive”; to `CNC(=O)/C=C(\C)OP(=O)(OC)OC`, “inactive”. Same read-out and setting: to `NC(=O)C(Cl)Cl` belongs “inactive”.

System in another assay: not listed separately
Kind of assay: qHTS assay to identify small molecule antagonists of the peroxisome proliferator-activated receptor gamma (PPARg) signaling pathway - cell viability counter screen (AID 743194). Further: nearly all actives have a fitted effect of over 55% in size. Further: potency means the concentration at half of the fitted maximal effect. The following applies: PPARg-bla HEK293H viability, CellTiter-Glo luminescence, 17 h; Potency: co-treated with 50 nM rosiglitazone unless noted; series mostly up to 62.6 µM. Summed up: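 PPARg-UAS-bla HEK293H cells were plated, rested 5 h at 37 C, then treated with compounds plus rosiglitazone (50 nM final) for 17 h at 37 C; viability was then read by CellTiter-Glo luminescence after 30 min at room temperature.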
Turning to `CC(C)N(C(=O)SC/C(Cl)=C/Cl)C(C)C`, the Potency result was “inactive”. The same measure, in the same setting: to `CCCCN(CCCC)C(=S)S` belongs “inactive”; to `O=[N+]([O-])c1ccc(CCl)cc1`, “inactive”. As for `COC(=O)c1cc(Oc2ccc(Cl)cc2Cl)ccc1[N+](=O)[O-]`, the Potency result is “inactive”.

`CCOC(=O)CCN(SN(C)C(=O)Oc1cccc2c1OC(C)(C)C2)C(C)C`: the Potency result was “inactive”. Turning to `CC(C)Br`, the Potency result is “inactive”. On the same count and under the same terms, to `CCOP(=S)(OCC)Oc1cc(C)nc(N(CC)CC)n1` belongs “inactive”; to `Clc1cc(Cl)c(-c2cc(Cl)c(Cl)cc2Cl)cc1Cl`, “inactive”; to `CNC(=O)CSP(=O)(OC)OC`, “inactive”. Take `CC(C)=CC1C(C(=O)OC(C#N)c2cccc(Oc3ccccc3)c2)C1(C)C` (stereo not drawn): the Potency entry is “inactive”. Same read-out and setting: the value for `COc1ccc2[nH]cc(CCN(C(C)C)C(C)C)c2c1` was “inactive”. On the same count and under the same terms, the value for `CCCCC/C=C\C/C=C\C/C=C\C/C=C\CCCC(=O)NCC(=O)O` was “inactive”; that for `CC1(C)C(C=C(Cl)Cl)C1C(=O)OC(C#N)c1ccc(F)c(Oc2ccccc2)c1` (stereo not drawn) was “inactive”. On the same count and under the same terms, to `O=S1OCC2C(CO1)C1(Cl)C(Cl)=C(Cl)C2(Cl)C1(Cl)Cl` (stereo not drawn) belongs 55 µM (active) and 24.5 µM (active); to `CN(C)c1ccc(N)cc1`, “inactive”; to `Cc1ccn2nc(S(=O)(=O)Nc3c(F)cccc3F)nc2n1`, “inactive”. Consider `ClC1=C(Cl)[C@]2(Cl)[C@@H]3[C@H]4C[C@H]([C@@H]5O[C@H]45)[C@@H]3[C@@]1(Cl)C2(Cl)Cl`, for which the Potency result was “inactive”.

`ClC1(Cl)C2(Cl)C3(Cl)C4(Cl)C(Cl)(Cl)C5(Cl)C3(Cl)C1(Cl)C5(Cl)C24Cl` (stereo not drawn): the Potency result was “inactive”.

For the compound `Cc1cnc2c(C(=O)O)c(Cl)ccc2c1`, the Potency result was “inactive”. In the case of `CNC(=O)Oc1cc(C)cc(C(C)C)c1`, the Potency result is “inactive”. Consider `N#Cc1ccc(N(CC(N)=O)CC(F)(F)F)cc1C(F)(F)F`, for which the Potency entry is “inactive”.

Regarding `Cc1c([N+](=O)[O-])c(C)c([N+](=O)[O-])c(C(C)(C)C)c1[N+](=O)[O-]`, the Potency result is “inactive”.

For `Clc1ccc(C(c2ccc(Cl)cc2)C(Cl)Cl)cc1`, the Potency was 24.9 µM (active) and 38.9 µM (active). Same read-out and setting: to `CC(C)C(Br)C(=O)NC(N)=O` (stereo not drawn) belongs “inactive”; to `CCCCC(CC)COC(=O)OOC(C)(C)C` (stereo not drawn), “inactive”; to `CCOC(=O)Cc1ccccc1`, “inactive”.

Take `c1csc(-c2ccc(-c3cccs3)s2)c1`: the Potency result is “inactive”.

In the case of `N#CSCc1ccccc1`, the Potency result is “inactive”. The same measure, in the same setting: the value for `C[C@H]1[C@H](c2ccc(Cl)cc2)SC(=O)N1C(=O)NC1CCCCC1` was “inactive”; that for `COc1c2c(cc3c1OCO3)CCN(C)C2` was “inactive”; that for `CSC(C)(C)/C=N/O` was “inactive”. Still for that read-out and setting: the value for `NC(=O)C(Cl)Cl` was “inactive”.

System in a further assay: not listed separately
The experiment in a line: qHTS assay for small molecule agonists of the antioxidant response element (ARE) signaling pathway (AID 743202; active means well fitted activation curve with a large enough effect in the signal ratio in the repeat runs, not every such curve was filed as active; the % refers to the signal ratio). To be noted: HepG2 ARE-bla reporter, beta-lactamase FRET, 16 h; series mostly up to 73.3 µM. Summed up:
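Compounds delivered in DMSO to ARE-bla HepG2 cells (2,000 cells/well, pre-incubated 5 h) and left 16 h at 37 C. LiveBLAzer B/G FRET substrate then added for 2 h at RT before fluorescence reading.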
Take `Cc1ccc(C)c2ccccc12`: the Potency entry is “inactive”. Same read-out and setting: the value for `COC(=O)c1cc(Oc2ccc(Cl)cc2Cl)ccc1[N+](=O)[O-]` was “inactive”; that for `CC(C)Br` was “inactive”. Same read-out and setting: to `Clc1cc(Cl)c(-c2cc(Cl)c(Cl)cc2Cl)cc1Cl` belongs “inactive”. Consider `O=S(=O)(O)F`, for which the Potency result is “inactive”. Still for that read-out and setting: to `CC(C)=CC1C(C(=O)OC(C#N)c2cccc(Oc3ccccc3)c2)C1(C)C` (stereo not drawn) belongs “inactive”; to `CC1(C)C(C=C(Cl)Cl)C1C(=O)OC(C#N)c1ccc(F)c(Oc2ccccc2)c1` (stereo not drawn), “inactive”; to `Cc1ccn2nc(S(=O)(=O)Nc3c(F)cccc3F)nc2n1`, “inactive”. Same read-out and setting: to `Cc1cnc2c(C(=O)O)c(Cl)ccc2c1` belongs “inactive”; to `Cc1c([N+](=O)[O-])c(C)c([N+](=O)[O-])c(C(C)(C)C)c1[N+](=O)[O-]`, “inactive”.

On to `CCCCC(CC)COC(=O)OOC(C)(C)C` (stereo not drawn), for which the Potency entry is “inactive”. Same read-out and setting: to `CCOC(=O)Cc1ccccc1` belongs “inactive”; to `N#CSCc1ccccc1`, “inactive”. Same read-out and setting: to `COc1c2c(cc3c1OCO3)CCN(C)C2` belongs “inactive”; to `CNC(=O)/C=C(\C)OP(=O)(OC)OC`, “inactive”; to `NC(=O)C(Cl)Cl`, “inactive”.

The values above are taken from PubChem BioAssay (Tox21).
